Assay results reported in PMC5540273 (PLoS ONE, 2017).

Columns and labels:
Conditions in all cases: concentration: 1 μM, replicates: in singlicate; n = 1
MEK2 = tested on: T1, MEK2
T1 construct: gene MAP2K2

MEK3 = tested on: T2, MEK3
T2 construct: gene MAP2K3

MEK4 = tested on: T3, MEK4
T3 construct: gene MAP2K4

MEK5 = tested on: T4, MEK5
T4 construct: gene MAP2K5

MEK6 = tested on: T5, MEK6
T5 construct: gene MAP2K6

MELK = tested on: MELK
MERTK = tested on: MERTK
MET = tested on: MET
MINK = tested on: T6, MINK
T6 construct: gene MINK1

MKK7 = tested on: MKK7
MKNK1 = tested on: MKNK1
MKNK2 = tested on: MKNK2
MLCK = tested on: T7, MLCK
T7 construct: gene MYLK3

MLK1 = tested on: T8, MLK1
T8 construct: gene MAP3K9

MLK2 = tested on: MLK2
MLK3 = tested on: MLK3
MRCKA = tested on: MRCKA
MRCKB = tested on: T9, MRCKB
T9 construct: gene CDC42BPB

MST1R = tested on: MST1R
MST1 = tested on: T10, MST1
T10 construct: gene STK4
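Further: KINOMEscan kinase panel screen.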

| Structure (SMILES) | %Inh (MEK2) [%] | %Inh (MEK3) [%] | %Inh (MEK4) [%] | %Inh (MEK5) [%] | %Inh (MEK6) [%] | %Inh (MELK) [%] | %Inh (MERTK) [%] | %Inh (MET) [%] | %Inh (MINK) [%] | %Inh (MKK7) [%] | %Inh (MKNK1) [%] | %Inh (MKNK2) [%] | %Inh (MLCK) [%] | %Inh (MLK1) [%] | %Inh (MLK2) [%] | %Inh (MLK3) [%] | %Inh (MRCKA) [%] | %Inh (MRCKB) [%] | %Inh (MST1R) [%] | %Inh (MST1) [%] |
| --- | --- | --- | --- | --- | --- | --- | --- | --- | --- | --- | --- | --- | --- | --- | --- | --- | --- | --- | --- | --- |
| O=C(Nc1n[nH]c2nc(-c3nccs3)c(Br)cc12)C1CC1 [SB-742251] | 0 | 0 | 13 | 74 | 0 | 0 | 12 | 0 | 20 | 0 | 59 | 51 | 48 | 0 | 0 | 0 | 3 | 0 | 18 | 3 |
| O=c1cc(N2CCOCC2)nc2n(Cc3cccc(Cl)c3Cl)ccn12 [GSK2286295] | 0 | 0 | 6 | 13 | 0 | 0 | 29 | 0 | 6 | 0 | 7 | 1 | 16 | 0 | 0 | 7 | 8 | 0 | 25 | 0 |
| COc1ccc(C2=C(Nc3cccc(C(=O)O)c3)C(=O)NC2=O)cc1 [SB-390765] | 15 | 15 | 7 | 40 | 0 | 11 | 11 | 0 | 8 | 8 | 0 | 43 | 27 | 0 | 0 | 27 | 0 | 8 | 24 | 0 |
| O=S(=O)(c1ccc(-c2ccnc3[nH]ccc23)cc1)N1CCCC1 [GSK846226] | 22 | 0 | 18 | 14 | 21 | 7 | 16 | 0 | 0 | 0 | 14 | 46 | 4 | 0 | 0 | 0 | 0 | 0 | 16 | 0 |
| COc1cc2ncn(-c3cc(OCC4CCCO4)c(C(N)=O)s3)c2cc1OC (stereo not shown) [GSK204607] | 9 | 0 | 5 | 99.3 | 0 | 0 | 10 | 0 | 27 | 0 | 0 | 4 | 0 | 0 | 0 | 10 | 8 | 0 | 16 | 0 |
| COc1cccc(-c2cc(-c3c[nH]nc3-c3ccccn3)ccn2)c1 [GW680338] | 0 | 67 | 8 | 13 | 0 | 19 | 14 | 10 | 65 | 10 | 6 | 0 | 8 | 0 | 43 | 9 | 16 | 0 | 35 | 4 |
| O=C(Nc1ccccc1)Nc1cccc(Oc2ccc3nccn3n2)c1 | 0 | 0 | 0 | 37 | 0 | 0 | 4 | 0 | 13 | 0 | 10 | 0 | 7 | 0 | 9 | 0 | 1 | 4 | 0 | 0 |
| COc1ccc2nc(-c3cccc(C)n3)nc(Nc3ccncc3)c2c1 [GSK204919] | 0 | 0 | 17 | 1 | 0 | 0 | 15 | 15 | 30 | 0 | 0 | 9 | 0 | 0 | 0 | 7 | 38 | 94.1 | 26 | 11 |
| Cc1cc(-c2ccc3c(c2)CC[C@@H](N[C@@H](C)c2ccccc2)C3)cnc1N.Cl [GW412617] | 12 | 0 | 34 | 55 | 0 | 36 | 26 | 0 | 40 | 1 | 13 | 3 | 0 | 0 | 15 | 32 | 0 | 4 | 38 | 1 |
| CC1=C(C(=O)Nc2cc3cn[nH]c3cc2F)C(c2ccc(C(F)(F)F)cc2)CC(=O)N1 (stereo not shown) [GSK429286] | 0 | 23 | 15 | 8 | 0 | 0 | 13 | 0 | 0 | 48 | 0 | 19 | 17 | 0 | 0 | 0 | 1 | 23 | 36 | 0 |
| Cc1c(O)cccc1Nc1ccnc2ccc(C(F)(F)F)cc12.Cl [GW466413] | 0 | 0 | 19 | 35 | 0 | 11 | 0 | 0 | 2 | 0 | 0 | 1 | 1 | 0 | 0 | 4 | 0 | 0 | 0 | 0 |
